Our source for the outcome and AC50 values is PubChem BioAssay (EPA / NIEHS).

Read-out in assay [1]: Intercellular Adhesion Molecule 1 (ICAM1), ICAM1 (gene 3383)
Description: BSK_3C_ICAM1: BioMAP Diversity Plus: 3C Assay for Intercellular Adhesion Molecule 1 (ICAM1) Biomarker Activity (AID 2283003). The settings on record: primary human endothelial cells (HUVEC); actives raise or lower the signal. The essentials: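 Primary human umbilical vein endothelial cells in the BioMAP 3C system were exposed to chemicals for 24 h, then ICAM-1 was quantified by ELISA. Activity was fitted bidirectionally against the DMSO negative control baseline.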

Assay [2] can be described thus: BSK_3C_Proliferation: Cell Proliferation Assessment in the BioMAP Diversity Plus: 3C Assay (AID 2283006).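 As to AC50: potency may reflect either rise or fall in cell number versus DMSO.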 Conditions: primary human endothelial cells (HUVEC). The essentials:
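Human umbilical vein endothelial cells were grown sub-confluent and exposed to chemical for 48 h, then fixed with 10% TCA and stained with 0.1% sulforhodamine B; absorbance at 560 nm gave relative cell number, fitted bidirectionally against DMSO baseline.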

The target of assay [3] is human RAR-related Orphan Receptor beta (RORb), RORB (gene 6096) (UniProt Q92753). Description: ATG_RORb_TRANS: Attagene TRANS-FACTORIAL HepG2 Assay for human RAR-related Orphan Receptor beta (RORb) (AID 2283010; active = hit-call score of the fitted dose curve at least 0.9, where 1 is the maximum). The essentials:
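HepG2 cells were transiently transfected with multiplexed GAL4-UAS reporter units expressing chimeric nuclear receptor–GAL4 proteins, then dosed for 24 h. Reporter mRNA was quantified by RT-PCR with fluorescent labelling and capillary electrophoresis; gain of signal was fitted relative to DMSO.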

In assay [4] the target is human Thyroid Receptor alpha (THRa1), THRA (gene 7067) (UniProt P10827). Description: ATG_THRa1_TRANS: Attagene TRANS-FACTORIAL HepG2 Assay for human Thyroid Receptor alpha (THRa1) (AID 2283014; active = hit-call score of the fitted dose curve at least 0.9, where 1 is the maximum). The essentials: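 HepG2 cells transiently transfected with chimeric NR-Gal4 and GAL4-UAS reporter units, dosed 24 h. Reporter mRNA quantified by RT-PCR, fluorescent labeling, HpaI digestion and capillary electrophoresis; gain-of-signal fit versus DMSO.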

Read-out in assay [5]: E-selectin (Homo sapiens) (UniProt P16581)
Description: BSK_3C_Eselectin: BioMAP Diversity Plus: 3C Assay for Eselectin Biomarker Activity (AID 2283015).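 As to outcome: cell surface E-selectin protein quantified by ELISA 24 h after dosing.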 Conditions: primary human endothelial cells (HUVEC); actives raise or lower the signal. The essentials:
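Primary human umbilical vein endothelial cells (3C system), read 24 h after compound addition; E-selectin measured by ELISA. Bidirectional curve fitting against DMSO baseline; cytotoxicity by parallel SRB total-protein staining.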

Read-out in assay [6]: Interleukin-1 alpha (IL1a), IL1A (gene 3552)
Description: BSK_BE3C_IL1a: BioMAP Diversity Plus: BE3C Assay for Interleukin-1 alpha (IL1a) Biomarker Activity (AID 2283016). Conditions: primary human bronchial epithelial cells; actives raise or lower the signal. In short, it runs like this: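 Human primary bronchial epithelial cells (BE3C system) were dosed with compound and IL-1a measured by ELISA 24 h later. Activity was fitted bidirectionally against DMSO baseline; cytotoxicity was tracked in parallel cultures by SRB total-protein staining.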

Read-out in assay [7]: Monocyte Chemoattractant Protein-1 (MCP1), CCL2 (gene 6347)
Description: BSK_3C_MCP1: BioMAP Diversity Plus: 3C Assay for Monocyte Chemoattractant Protein-1 (MCP1) Biomarker Activity (AID 2283017). Conditions: primary human endothelial cells (HUVEC); actives raise or lower the signal. In short, it runs like this: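 Human umbilical vein endothelial cells (3C system) exposed to chemicals for 24 h; MCP-1 quantified by ELISA against the DMSO baseline with bidirectional fitting, and parallel SRB staining used to assess cytotoxicity.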

Read-out in assay [8]: Monocyte Chemoattractant Protein-1 (MCP1), CCL2 (gene 6347)
Description: BSK_4H_MCP1: BioMAP Diversity Plus: 4H Assay for Monocyte Chemoattractant Protein-1 (MCP1) Biomarker Activity (AID 2283018). Conditions: primary human endothelial cells (HUVEC); actives raise or lower the signal. In short, it runs like this: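 Human umbilical vein endothelial cells (4H system) dosed with chemical; MCP-1 measured by ELISA 24 h after dosing. Bidirectional curve fitting against DMSO negative control as baseline; parallel SRB total-protein staining tracks overt cytotoxicity.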

Read-out in assay [9]: Human Leukocyte Antigen - DR isotype (HLADR), HLA-DRA (gene 3122)
Description: BSK_3C_HLADR: BioMAP Diversity Plus: 3C Assay for Human Leukocyte Antigen - DR isotype (HLADR) Biomarker Activity (AID 2283019).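 As to outcome: ELISA of cell-surface HLA-DR on HUVEC 24 h after dosing.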 Conditions: primary human endothelial cells (HUVEC); actives raise or lower the signal. The essentials:
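HUVEC monoculture, HLA-DR measured by ELISA 24 h after chemical dosing. Fitted bidirectionally against DMSO baseline; parallel SRB staining assessed cytotoxicity, with 3C proliferation read by SRB at 48 h.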

Read-out in assay [10]: Interleukin-8 (IL8), CXCL8 (gene 3576)
Description: BSK_3C_IL8: BioMAP Diversity Plus: 3C Assay for Interleukin-8 (IL8) Biomarker Activity (AID 2283020). Conditions: primary human endothelial cells (HUVEC); actives raise or lower the signal. In short, it runs like this:
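Primary human umbilical vein endothelial cells (3C system) were exposed to test chemical for 24 h, then IL-8 was quantified by ELISA. Responses were fitted bidirectionally against DMSO vehicle as baseline.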

Read-out in assay [11]: Monokine induced gamma interferon (MIG), CXCL9 (gene 4283)
Description: BSK_3C_MIG: BioMAP Diversity Plus: 3C Assay for Monokine induced gamma interferon (MIG) Biomarker Activity (AID 2283021).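 As to AC50: MIG protein level measured by immunoassay in the treated endothelial cultures.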 The settings on record: primary human endothelial cells (HUVEC); actives raise or lower the signal. The essentials:
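Primary human umbilical vein endothelial cells in the 3C system were exposed to chemical for 24 h, after which MIG was quantified by ELISA. Activity was fitted bidirectionally against DMSO as negative control and baseline.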

For assay [12], the target named is Peroxisome proliferator-activated receptor gamma (Homo sapiens) (UniProt P37231). Description: ATG_PPARg_TRANS: Attagene TRANS-FACTORIAL HepG2 Assay for human Peroxisome Proliferator-activated Receptor-gamma (PPARg) (AID 2283007; active = hit-call score of the fitted dose curve at least 0.9, where 1 is the maximum). The essentials: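 HepG2 cells are transiently transfected with GAL4-UAS reporter units driven by chimeric NR-Gal4 fusions and dosed for 24 h. Reporter mRNA is quantified by RT-PCR, 6-FAM labelling, HpaI digestion and capillary electrophoresis. Induction is scored against DMSO.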

In assay [13] the target is Nuclear receptor subfamily 1 group I member 2 (Homo sapiens) (UniProt O75469). Description: ATG_PXR_TRANS: Attagene TRANS-FACTORIAL HepG2 Assay for human Pregnane X Receptor (PXR) (AID 2283008; active = hit-call score of the fitted dose curve at least 0.9, where 1 is the maximum). The essentials: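 HepG2 cells transiently transfected with GAL4-UAS reporter units and PXR-Gal4 chimera, exposed 24 h. Reporter mRNA quantified by RT-PCR, fluorescent labelling, HpaI digestion and capillary electrophoresis; gain of signal vs DMSO.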

In assay [14] the target is human Retinoic Acid Receptor gamma (RARg), RARG (gene 5916) (UniProt P13631). Description: ATG_RARg_TRANS: Attagene TRANS-FACTORIAL HepG2 Assay for human Retinoic Acid Receptor gamma (RARg) (AID 2283009; active = hit-call score of the fitted dose curve at least 0.9, where 1 is the maximum). The essentials: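 HepG2 cells transiently transfected with multiplexed reporter units expressing chimeric RARg-GAL4 and GAL4-UAS-driven reporters; 24 h compound exposure. Reporter mRNA quantified by RT-PCR with fluorescent labelling and capillary electrophoresis; gain-of-signal fitted relative to DMSO baseline.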

The target in assay [15] is Retinoic acid receptor RXR-alpha (Homo sapiens) (UniProt P19793). Description: ATG_RXRa_TRANS: Attagene TRANS-FACTORIAL HepG2 Assay for human Retinoid X Receptor alpha (RXRa) (AID 2283012; active = hit-call score of the fitted dose curve at least 0.9, where 1 is the maximum). The essentials:
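HepG2 cells transiently transfected with multiplexed GAL4-UAS reporter units and chimeric NR-GAL4 fusions, dosed 24 h. Reporter mRNA measured by RT-PCR, FAM labelling, HpaI digestion and capillary electrophoresis; gain-of-signal fitted relative to DMSO baseline.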

For assay [16], the target named is human Retinoid X Receptor beta (RXRb), RXRB (gene 6257) (UniProt P28702). Description: ATG_RXRb_TRANS: Attagene TRANS-FACTORIAL HepG2 Assay for human Retinoid X Receptor beta (RXRb) (AID 2283013; active = hit-call score of the fitted dose curve at least 0.9, where 1 is the maximum). In short, it runs like this: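 HepG2 cells transiently transfected with multiplexed reporter units driven by GAL4-UAS and exogenous chimeric NR-Gal4 proteins; treated 24 h. Reporter mRNA measured by RT-PCR, 6-FAM labelling and capillary electrophoresis; gain-of-signal fitted versus DMSO baseline.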

Assay [17] has as its target human Retinoic Acid Receptor beta (RARb), RARB (gene 5915) (UniProt P10826). Description: ATG_RARb_TRANS: Attagene TRANS-FACTORIAL HepG2 Assay for human Retinoic Acid Receptor beta (AID 2283004; active = hit-call score of the fitted dose curve at least 0.9, where 1 is the maximum). The essentials: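 HepG2 cells were transiently transfected with GAL4-UAS reporter units that report activity of exogenous chimeric NR-Gal4 proteins, then exposed to compound for 24 h. Reporter mRNA was quantified by RT-PCR with capillary electrophoresis fluorescence, as gain of signal over DMSO.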

Results filed as inconclusive are left out. Active and inactive are the calls of the source. The calls were made as follows, unless noted: active = hit-call score of the fitted dose curve at least 0.9, where 1 is the maximum; inactive = score below 0.9.

Sequence of Peroxisome proliferator-activated receptor gamma (Homo sapiens) (P37231 whole entry, looked up, the tested form may be a part): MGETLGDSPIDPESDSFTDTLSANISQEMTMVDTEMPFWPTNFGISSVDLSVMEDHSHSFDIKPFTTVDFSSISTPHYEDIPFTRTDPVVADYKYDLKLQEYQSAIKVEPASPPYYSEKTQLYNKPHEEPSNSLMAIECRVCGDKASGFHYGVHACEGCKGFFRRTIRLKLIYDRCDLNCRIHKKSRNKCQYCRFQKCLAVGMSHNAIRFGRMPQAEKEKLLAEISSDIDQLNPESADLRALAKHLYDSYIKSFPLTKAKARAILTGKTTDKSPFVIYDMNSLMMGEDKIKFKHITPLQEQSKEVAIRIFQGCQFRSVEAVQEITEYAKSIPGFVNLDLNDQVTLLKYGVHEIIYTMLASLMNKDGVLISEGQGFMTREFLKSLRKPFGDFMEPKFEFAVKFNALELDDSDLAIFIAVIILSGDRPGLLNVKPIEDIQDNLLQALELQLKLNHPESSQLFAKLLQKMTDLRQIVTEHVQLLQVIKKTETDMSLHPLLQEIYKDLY
Sequence of human Thyroid Receptor alpha (THRa1), THRA (gene 7067) (P10827 whole entry, looked up, the tested form may be a part): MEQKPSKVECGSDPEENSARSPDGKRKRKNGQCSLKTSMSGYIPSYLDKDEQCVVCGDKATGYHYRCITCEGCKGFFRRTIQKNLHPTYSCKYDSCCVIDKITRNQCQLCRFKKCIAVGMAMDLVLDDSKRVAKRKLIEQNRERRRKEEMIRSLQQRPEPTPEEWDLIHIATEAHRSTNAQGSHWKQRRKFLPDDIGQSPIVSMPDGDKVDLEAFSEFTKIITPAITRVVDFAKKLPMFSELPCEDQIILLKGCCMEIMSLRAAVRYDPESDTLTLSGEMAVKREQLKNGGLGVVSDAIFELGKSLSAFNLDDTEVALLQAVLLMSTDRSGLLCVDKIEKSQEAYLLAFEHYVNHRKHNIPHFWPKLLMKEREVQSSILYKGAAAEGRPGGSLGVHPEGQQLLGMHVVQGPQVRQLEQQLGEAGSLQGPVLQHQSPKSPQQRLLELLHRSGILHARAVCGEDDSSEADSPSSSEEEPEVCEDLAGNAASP
Sequence of Retinoic acid receptor RXR-alpha (Homo sapiens) (P19793 whole entry, looked up, the tested form may be a part): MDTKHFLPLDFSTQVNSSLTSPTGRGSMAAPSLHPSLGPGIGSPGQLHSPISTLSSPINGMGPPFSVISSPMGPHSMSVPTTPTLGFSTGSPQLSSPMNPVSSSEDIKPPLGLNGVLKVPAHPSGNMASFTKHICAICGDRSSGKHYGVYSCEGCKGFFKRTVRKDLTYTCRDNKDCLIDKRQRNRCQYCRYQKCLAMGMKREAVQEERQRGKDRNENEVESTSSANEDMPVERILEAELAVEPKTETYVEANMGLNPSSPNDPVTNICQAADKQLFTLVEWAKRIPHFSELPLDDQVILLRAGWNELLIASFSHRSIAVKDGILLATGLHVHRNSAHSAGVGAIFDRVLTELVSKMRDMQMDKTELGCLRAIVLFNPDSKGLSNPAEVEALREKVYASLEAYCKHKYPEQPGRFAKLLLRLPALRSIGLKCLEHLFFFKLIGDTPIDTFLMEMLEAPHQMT
Sequence of human Retinoic Acid Receptor gamma (RARg), RARG (gene 5916) (P13631 whole entry, looked up, the tested form may be a part): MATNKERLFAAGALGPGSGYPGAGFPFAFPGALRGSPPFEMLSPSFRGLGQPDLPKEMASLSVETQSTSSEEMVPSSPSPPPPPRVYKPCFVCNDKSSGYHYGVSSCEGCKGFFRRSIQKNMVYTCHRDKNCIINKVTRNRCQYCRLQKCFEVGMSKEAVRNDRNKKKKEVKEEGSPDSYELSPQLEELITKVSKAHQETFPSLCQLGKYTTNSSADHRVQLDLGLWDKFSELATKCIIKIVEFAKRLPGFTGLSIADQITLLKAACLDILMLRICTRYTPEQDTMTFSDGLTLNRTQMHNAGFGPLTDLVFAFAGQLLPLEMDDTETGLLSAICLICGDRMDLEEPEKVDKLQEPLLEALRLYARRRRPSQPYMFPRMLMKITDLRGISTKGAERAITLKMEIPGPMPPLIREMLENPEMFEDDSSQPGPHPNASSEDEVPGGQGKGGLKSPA
Sequence of Nuclear receptor subfamily 1 group I member 2 (Homo sapiens) (O75469 whole entry, looked up, the tested form may be a part): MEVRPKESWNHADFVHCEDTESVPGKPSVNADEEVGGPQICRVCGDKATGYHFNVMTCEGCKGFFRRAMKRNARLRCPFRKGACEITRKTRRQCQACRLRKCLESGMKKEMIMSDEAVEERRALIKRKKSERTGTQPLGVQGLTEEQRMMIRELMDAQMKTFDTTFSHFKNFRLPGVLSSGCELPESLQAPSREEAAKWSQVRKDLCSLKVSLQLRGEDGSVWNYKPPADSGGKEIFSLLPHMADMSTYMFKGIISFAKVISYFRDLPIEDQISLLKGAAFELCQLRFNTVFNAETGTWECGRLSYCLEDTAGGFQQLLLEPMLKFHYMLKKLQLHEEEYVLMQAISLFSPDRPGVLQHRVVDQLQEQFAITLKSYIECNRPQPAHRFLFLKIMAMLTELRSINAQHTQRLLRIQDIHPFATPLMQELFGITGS
Sequence of E-selectin (Homo sapiens) (P16581 whole entry, looked up): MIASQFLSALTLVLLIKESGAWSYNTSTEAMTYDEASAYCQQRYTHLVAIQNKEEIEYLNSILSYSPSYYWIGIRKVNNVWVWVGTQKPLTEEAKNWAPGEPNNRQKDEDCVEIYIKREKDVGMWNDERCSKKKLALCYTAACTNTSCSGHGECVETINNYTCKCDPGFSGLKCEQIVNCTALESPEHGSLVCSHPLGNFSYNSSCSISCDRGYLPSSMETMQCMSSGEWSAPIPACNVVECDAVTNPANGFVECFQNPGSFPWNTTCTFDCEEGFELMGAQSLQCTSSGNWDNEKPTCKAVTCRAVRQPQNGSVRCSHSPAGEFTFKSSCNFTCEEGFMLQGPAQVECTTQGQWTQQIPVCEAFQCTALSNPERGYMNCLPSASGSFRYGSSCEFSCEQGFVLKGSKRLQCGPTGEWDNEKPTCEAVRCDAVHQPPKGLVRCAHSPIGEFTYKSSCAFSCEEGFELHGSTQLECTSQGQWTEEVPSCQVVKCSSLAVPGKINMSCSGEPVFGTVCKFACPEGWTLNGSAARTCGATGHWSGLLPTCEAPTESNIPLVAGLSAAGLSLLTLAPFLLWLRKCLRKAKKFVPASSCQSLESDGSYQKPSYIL
Sequence of human Retinoid X Receptor beta (RXRb), RXRB (gene 6257) (P28702 whole entry, looked up, the tested form may be a part): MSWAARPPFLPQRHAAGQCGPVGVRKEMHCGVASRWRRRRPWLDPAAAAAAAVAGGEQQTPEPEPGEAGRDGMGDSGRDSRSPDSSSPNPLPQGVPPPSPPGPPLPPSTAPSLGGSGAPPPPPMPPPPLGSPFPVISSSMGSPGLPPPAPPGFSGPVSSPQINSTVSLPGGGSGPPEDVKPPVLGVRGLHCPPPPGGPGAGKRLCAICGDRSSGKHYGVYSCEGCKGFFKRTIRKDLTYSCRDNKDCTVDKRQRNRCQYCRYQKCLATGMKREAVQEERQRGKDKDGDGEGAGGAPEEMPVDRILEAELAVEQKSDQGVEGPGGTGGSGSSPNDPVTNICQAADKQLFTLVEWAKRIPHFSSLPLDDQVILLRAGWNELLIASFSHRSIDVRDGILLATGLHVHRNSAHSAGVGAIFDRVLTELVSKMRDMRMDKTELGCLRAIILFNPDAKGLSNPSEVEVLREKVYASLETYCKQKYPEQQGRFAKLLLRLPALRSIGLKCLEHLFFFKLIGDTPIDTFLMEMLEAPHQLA
Sequence of human Retinoic Acid Receptor beta (RARb), RARB (gene 5915) (P10826 whole entry, looked up, the tested form may be a part): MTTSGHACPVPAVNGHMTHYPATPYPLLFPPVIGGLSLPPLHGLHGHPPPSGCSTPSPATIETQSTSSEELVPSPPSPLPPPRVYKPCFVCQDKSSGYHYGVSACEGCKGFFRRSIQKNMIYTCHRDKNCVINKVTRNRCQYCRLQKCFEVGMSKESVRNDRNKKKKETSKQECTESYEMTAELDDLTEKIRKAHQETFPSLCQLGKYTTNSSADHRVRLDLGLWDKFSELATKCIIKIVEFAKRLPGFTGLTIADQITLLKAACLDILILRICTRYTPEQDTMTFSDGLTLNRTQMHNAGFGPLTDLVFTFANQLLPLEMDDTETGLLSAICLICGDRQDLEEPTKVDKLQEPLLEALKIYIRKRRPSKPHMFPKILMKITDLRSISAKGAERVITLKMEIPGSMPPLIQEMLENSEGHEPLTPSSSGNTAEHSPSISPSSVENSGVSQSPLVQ
Sequence of human RAR-related Orphan Receptor beta (RORb), RORB (gene 6096) (Q92753 whole entry, looked up, the tested form may be a part): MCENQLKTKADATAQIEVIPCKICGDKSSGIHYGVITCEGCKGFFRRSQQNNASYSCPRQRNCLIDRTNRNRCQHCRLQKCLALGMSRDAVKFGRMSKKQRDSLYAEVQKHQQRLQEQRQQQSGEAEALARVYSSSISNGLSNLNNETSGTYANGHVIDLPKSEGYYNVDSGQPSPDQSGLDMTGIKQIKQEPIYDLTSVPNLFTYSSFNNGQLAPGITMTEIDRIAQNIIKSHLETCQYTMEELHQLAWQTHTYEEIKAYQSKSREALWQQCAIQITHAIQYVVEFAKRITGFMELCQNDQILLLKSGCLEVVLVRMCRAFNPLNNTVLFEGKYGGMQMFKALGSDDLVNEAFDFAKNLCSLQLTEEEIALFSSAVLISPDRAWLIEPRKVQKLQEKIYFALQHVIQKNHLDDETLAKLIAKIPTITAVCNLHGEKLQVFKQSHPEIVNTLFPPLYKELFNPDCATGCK

As for `C[N+](C)(C)CC1CO1` (stereo not given), the outcome in [1], in assay [2], in [3], in assay [4], in assay [5] and in assay [6] was inactive. The result in [7], in [8], in [9], in assay [10] and in assay [11] was inactive.

Regarding `CCCCCCCCCCCCCN1CC(C)OC(C)C1` (stereo not given), the result in [1], in assay [12], in [14], in [4], in [5] and in [6] was inactive. Also, the outcome in [7], in assay [8], in assay [9], in [10] and in assay [11] was inactive. In addition, the AC50 in [2] was 14.5 µM (active); in [13], 26.2 µM (active); in [15], 26.4 µM (active); in assay [16], 26.6 µM (active).

For the compound `OCCOCCO`, the outcome in assay [1], in assay [17], in [2], in [15], in assay [16] and in [5] was inactive. In addition, the outcome in [6], in assay [7], in assay [8], in [9], in [10] and in assay [11] was inactive.

Take `CC(C)(C)C(O)(CCc1ccc(Cl)cc1)Cn1cncn1` (stereo not given): the outcome in assay [1], in [12], in assay [14], in assay [15], in [5] and in assay [6] was inactive. In addition, the outcome in assay [7], in assay [8], in assay [9], in assay [10] and in [11] was inactive. In addition, the AC50 in [13] was 0.977 µM (active).

`CCC[CH2][Sn]([Cl])([CH2]CCC)[CH2]CCC`: the AC50 was 0.148 µM (active) in assay [1]; 0.927 µM (active) in [13]; 0.245 µM (active) in assay [15]; 0.0637 µM (active) in assay [16]; 0.148 µM (active) in [5]; 0.148 µM (active) in assay [6]. In addition, the concentration at half-maximal activity (AC50) in assay [7] was 0.148 µM (active); in [8] it was 3.62 µM (active); in assay [9], 0.148 µM (active); in assay [10], 0.155 µM (active); in assay [11] it was 0.148 µM (active). Moreover, the compound was classed as inactive in [4].

For the compound `ClC1=C(Cl)C2(Cl)C3C(Cl)C=CC3C1(Cl)C2(Cl)Cl` (stereo not given), the AC50 in [1] was 30.2 µM (active); in assay [5] it was 26.8 µM (active); in assay [6], 28.6 µM (active); in [7], 30 µM (active); in assay [8] it was 24.1 µM (active); in assay [9], 22.7 µM (active). Further, the concentration at half-maximal activity (AC50) is 32.7 µM (active) in [10] and 35.7 µM (active) in [11]. Besides, the outcome in assay [12], in assay [13], in [14], in assay [15] and in assay [16] was inactive.
